The list is not random: actives were taken first. Their share in the collection is about 4.6%.
TIM10 inh = growth inhibitors of isogenic TIM10 control yeast, primary screen, counter-screen for tim10-1 yeast inhibitor project, luminescence, uHTS; AID 463195, 2010; S. cerevisiae TIM10 strain growth, BacTiter-Glo luminescence, 24 h; 330,000 tested, 1.4% active; inhibition, % at 10 µM;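 active = inhibition of 40% or more at the single tested concentration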;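 note: wild-type TIM10 isogenic control strain grown at permissive 25 °C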
PfHsp90 yeast 2 = growth inhibition of PfHsp90-expressing yeast, primary screen, antimalarial PfHsp90 inhibitor project, S. cerevisiae, BacTiter-Glo luminescence, single point, set 2; BacTiter-Glo ATP, 48 h; yeast lacking PDR1 and PDR3 efflux regulators; inhibition, % at 9.4 µM; 310,000 tested, 0.32% active; AID 504621, 2011;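 active = every replicate shows inhibition above about 80%, whatever the replicate mean, limit read from the data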
tim23-1 inh = growth inhibitors of tim23-1 mutant yeast, primary screen, luminescence, uHTS. 330,000 tested, 1.3% active. inhibition, % at 20 µM. S. cerevisiae tim23-1 growth, BacTiter-Glo luminescence, 24 h;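 active = growth inhibition of the mutant yeast at or above 50%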;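 note: temperature-sensitive mutant grown at 25 °C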
SKKanGAS inh = S. pyogenes SKKanGAS growth inhibitors in kanamycin, primary screen, streptokinase expression inhibitor project, SKKanGAS strain, BacTiter-Glo luminescence | 6 h | AID 1662, 2009 | inhibition, % at 7.5 µM | 300,000 tested, 1.3% active;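 active = mean replicate score, as percent of positive control median, at least 50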;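 note: strain carries kanamycin resistance gene driven by streptokinase promoter and grows in 40 µg/ml kanamycin; loss of luminescence reflects streptokinase promoter inhibition or plain growth inhibition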
tim10-1 inh = growth inhibitors of tim10-1 mutant yeast, primary screen, luminescence, uHTS; AID 463190, 2010; 330,000 tested, 2.2% active; S. cerevisiae tim10-1 ts strain growth, BacTiter-Glo, 24 h; inhibition, % at 20 µM;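 active = inhibition of at least 40%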;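 note: mutant grown at 25 °C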
V-ATPase pH = regulators of yeast V-ATPase proton pumping, primary screen, pHLuorin cytosolic pH fluorescence | response, % at 10 µM | S. cerevisiae | AID 504577, 2011 | 350,000 tested, 0.37% active; in the data active = response mostly above about 7.3%, no sharp cut-off; inactive = mostly below about 5.4%; note: actives read high
tim10 confirm = growth inhibitors of wild-type TIM10 yeast, confirmation, counter-screen for tim10-1 synthetic lethality project, single concentration, luminescence, S. cerevisiae | 4,600 tested, 63% active | inhibition, % at 10 µM | shares compounds with TIM10 inh | S. cerevisiae tim10 strain growth, BacTiter-Glo luminescence, 24 h;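 active = inhibition of yeast growth at or above a set limit in either of two replicates at 10 µM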; note: this counterscreen used the strain with wild-type TIM10
tim23-1 confirm = tim23-1 mutant yeast growth inhibitors, confirmation, luminescence, single concentration; AID 463218, 2010; inhibition, % at 20 µM; 4,400 tested, 83% active; shares compounds with tim23-1 inh; S. cerevisiae tim23-1 growth, BacTiter-Glo luminescence, 24 h;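 active = inhibition above about 39% in either of two replicate wells at 20 µM, limit read from the data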;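 note: temperature-sensitive tim23-1 mutant grown at 25 °C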
Hits are given with their value; . = inactive; / = not tested or not shown; + = active, no number.

SMILES	TIM10 inh	PfHsp90 yeast 2	tim23-1 inh	SKKanGAS inh	tim10-1 inh	V-ATPase pH	tim10 confirm	tim23-1 confirm
O=C(O)c1c(C(=O)N2N=C3/C(=C/c4ccccc4)CCCC3C2c2ccccc2)cccc1[N+](=O)[O-] (stereo not drawn)	.	.	.	.	.	.	/	/
COc1ccccc1-c1coc2cc(O)cc(O)c2c1=O	42	.	.	.	.	.	.	/
COc1cc([N+](=O)[O-])cc2sc(NC(=O)c3c(F)cccc3F)nc12	47.0	.	51.7	.	.	.	43.6	50.7
COC(=O)c1ccc(NC2=C(Cl)C(=O)OC2OC(=O)c2ccccc2)cc1 (stereo not drawn)	41	.	50	.	.	.	.	43
O=[N+]([O-])c1cc2oc3c(c2c(C=NCc2ccccc2)c1O)CCCC3	54	.	77	.	.	.	.	.
COc1cc(/C=C/c2c([N+](=O)[O-])c(=O)n(C)c(=O)n2C)cc(OC)c1OC	.	.	.	.	.	.	/	/
CS(=O)(=O)N1CCn2c1nc1ccccc12	.	.	.	.	.	.	/	/
c1ccc(-c2csc3ncnc(N4CCOCC4)c23)cc1	.	.	.	.	.	.	/	/
Cc1cc2ncn(-c3ncnc4sc(C)c(C)c34)c2cc1C	.	.	.	.	.	.	/	/
C=C1[C@@H](OC(C)=O)CC[C@]2(C)[C@@H]1C[C@@H]1C[C@H](OC(C)=O)C(C)=C([C@@H](OC(C)=O)[C@@H]2OC(C)=O)C1(C)C	.	.	.	.	.	.	/	/
Cc1cc2cc(C=O)c(Cl)nc2cc1C	44	.	64	.	.	.	28	81
Cc1ccc(C(=O)/C=C/c2ccccc2[N+](=O)[O-])cc1	49.7	.	59.0	.	.	.	38.1	62.0
CNc1nc(N)c([N+](=O)[O-])c(N2CCCCCC2)n1	.	.	.	.	.	.	/	/
Nc1c(Cl)cc(N=Nc2ccccc2)cc1Cl	/	/	/	/	/	.	/	/
Cc1cc(C)c(NC(=O)CNC(=O)CN(C)Cc2ccc(Br)s2)c(C)c1	.	.	.	/	.	.	/	/
O=C1O/C(=C/c2ccccc2)c2ccccc21	.	.	.	.	.	.	/	/
CCc1ccc(/C=N/n2c(COc3ccccc3)n[nH]c2=S)cc1	44	.	61	.	.	.	42	.
N#CC1=C(c2ccccc2)/C(=C/c2ccccc2)OC1=O	43.7	.	61.2	56.8	.	.	51.7	59.0
CCC(=O)N(C)/C=C1\Sc2ccccc2C1=O	.	.	53	.	.	.	/	.
COc1ccc(-n2c(C)cc(C(=O)CSc3ccc(NC(C)=O)cc3)c2C)cc1	41	.	62	.	.	.	.	49
Cc1ccccc1OCCCC(=O)Nc1nccs1	.	.	.	.	.	.	/	/
Cc1cc(C)nc(-n2nc(C)cc2NC(=O)c2cccc(S(=O)(=O)N(C)C)c2)n1	.	/	.	.	.	/	/	/
CCOC(=O)c1c(C)[nH]c(C(=O)COC(=O)COc2ccccc2C=O)c1C	53	.	54	.	.	.	51	62
Cc1ccc(C(=O)N2CCN(c3ccccn3)CC2)cc1[N+](=O)[O-]	.	.	.	.	.	.	/	/
O=C(Nc1cc(Cl)cc(Cl)c1)N1CCCC1	48	.	54	59	.	.	.	46
SMILES	TIM10 inh	PfHsp90 yeast 2	tim23-1 inh	SKKanGAS inh	tim10-1 inh	V-ATPase pH	tim10 confirm	tim23-1 confirm
Cc1ccc(NC(=O)c2ncn(CCCN3CCN(Cc4cccc5ccccc45)CC3)n2)cc1C	/	.	/	/	/	.	/	/
Cn1ncc2c(N3CCN(c4ccc(Cl)c(Cl)c4)CC3)ncnc21	.	/	.	.	.	.	/	/
C=CCSC(=C(C#N)C#N)c1cc2c([nH]1)CCCC2	41	.	52	.	.	.	.	62
O=C(OCCCc1cc2ccccc2c(=O)o1)c1ccc2c(c1)OCO2	.	.	.	/	.	.	/	/
C/C(N)=C(/C#N)C(=O)COC(=O)C1CCN(S(=O)(=O)c2cccs2)CC1	.	/	.	/	.	.	/	/
Oc1ccc(Cl)cc1/C=C/c1ccc2cccc(O)c2n1	64	105	58	.	.	.	63	.
CCc1ccc(C(C)NC(=S)NC2CCCCC2)cc1 (stereo not drawn)	.	.	.	.	.	.	/	/
O=C1/C(=C/c2cccs2)N=C(c2cccs2)N1Nc1ccccc1	.	.	57	.	.	.	/	51
CC(=O)Nc1cccc(-c2cc(-c3c(Cl)cccc3Cl)no2)c1	44	.	61	.	.	.	.	41
Cc1ccccc1NC(=O)/C(C#N)=C/c1ccsc1	.	/	.	.	.	.	/	/
Clc1ccccc1-c1nnc2sc(-c3ccncc3)nn12	.	.	.	.	.	.	/	/
CCCOc1ccc(CSc2nc3ccccc3[nH]2)cc1	47	/	64	.	.	.	36	49
COc1ccc(C/C(N)=N/OC(=O)CCc2ccccc2)cc1	71	.	72	.	.	.	83	78
Clc1c(-c2ccccc2)nc2ccccn12	97.4	.	.	.	.	.	.	/
CCOc1ccc(C2=NNC(c3cccs3)=Nc3ccc(OC)cc32)cc1	55	.	64	.	.	.	43	70
Clc1nc(-c2ccccn2)nc2scc(-c3ccccc3)c12	50	.	52	.	.	.	.	58
Cc1ccccc1C(=O)N/N=C/c1ccc([N+](=O)[O-])s1	52	.	76	.	.	.	47	66
COc1ccc(C2COc3cc(O)ccc3C2)c(OC)c1O (stereo not drawn)	.	/	.	.	.	.	/	/
O=C(c1ccco1)N1CCN(c2nc(-c3ccc(F)cc3)cs2)CC1	44	.	82	.	.	.	.	.
O=c1nc2ccccc2c2n1CC(CN1CCN(c3ccccc3F)CC1)N2 (stereo not drawn)	.	.	.	.	.	.	/	/
COc1ccc(NC(=O)CCn2cccc2)c(OC)c1	.	.	.	/	.	.	/	/
